Measured values taken from PubChem BioAssay (NCI).
Several values for one entry are separate records, joined by “and”; a condition that tells them apart may be missing. Identical values can stand only once. This is part of a sample that, as a whole, favours compounds with a hit. Of some 83,000 tested, about 20% had one in any assay.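 The endpoint reported here, percent growth, reads 100 for growth as untreated, 0 for no net growth and -100 for all cells dead.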 Activity calls are given as the source filed them. How the source made its calls: active means growth percent below 10; inactive means the rest.

Key:
Assay in all cases: NCI-60 one-dose screen, 48 h (100 = growth as untreated, 0 = no growth, -100 = all killed)
Details in all cases: 10 µM unless noted
HCT-15 colon = test system: HCT-15 colon
HT29 colon = test system: HT29 colon
SNB-75 CNS = test system: SNB-75 CNS
SNB-19 CNS = test system: SNB-19 CNS
U251 CNS = test system: U251 CNS
PC-3 prostate = test system: PC-3 prostate
SK-MEL-5 melanoma = test system: SK-MEL-5 melanoma
UACC-62 melanoma = test system: UACC-62 melanoma
LOX IMVI melanoma = test system: LOX IMVI melanoma
SK-MEL-28 melanoma = test system: SK-MEL-28 melanoma

Measured: growth

CC12CCC(CC1)C(C)(C)O2
inactive: HCT-15 colon 97.2% | HT29 colon 95.1% | SNB-75 CNS 74% | SNB-19 CNS 103% | U251 CNS 103% | PC-3 prostate 99.7% | SK-MEL-5 melanoma 102% | UACC-62 melanoma 103% | LOX IMVI melanoma 97.4% | SK-MEL-28 melanoma 114%

Cn1c(=O)c2[nH]c(CCCCCCCCc3nc4ccccc4[nH]3)nc2n(C)c1=O
inactive: HCT-15 colon 80.1% and 96.1% | HT29 colon 99% and 85.6% | SNB-75 CNS 93.5% and 80.5% | SNB-19 CNS 66.9% and 65.4% | U251 CNS 72.5% and 80.2% | PC-3 prostate 48.3% and 87.3% | UACC-62 melanoma 59.1% | LOX IMVI melanoma 58.3% and 55.9% | SK-MEL-28 melanoma 88.9%
3.01% (active) and 12.2% (inactive): SK-MEL-5 melanoma

Cc1cc(C)c(N)c(Br)c1
inactive: HCT-15 colon 106% and 95.4% | HT29 colon 102% and 90.4% | SNB-75 CNS 83.3% and 74.5% | SNB-19 CNS 107% and 94.7% | U251 CNS 105% and 104% | PC-3 prostate 102% and 91.9% | SK-MEL-5 melanoma 103% and 96.3% | UACC-62 melanoma 108% and 94.5% | LOX IMVI melanoma 106% and 96.4% | SK-MEL-28 melanoma 110% and 102%

COc1c(/C(C)=N/N=c2sc(C(C)=O)nn2-c2ccc(Cl)cc2)c(Oc2ccccc2)c(OC)c2occc12
inactive: HCT-15 colon 102% and 92.6% | HT29 colon 108% and 86.1% | SNB-75 CNS 80.6% and 90.1% | SNB-19 CNS 96.1% and 98.1% | U251 CNS 99.5% and 97.2% | PC-3 prostate 102% and 88% | SK-MEL-5 melanoma 100% and 103% | UACC-62 melanoma 96.1% and 84.7% | LOX IMVI melanoma 91.8% and 96% | SK-MEL-28 melanoma 112%

C1CCCCNCCC1
inactive: HCT-15 colon 113% | HT29 colon 95.1% | SNB-75 CNS 99.5% | SNB-19 CNS 110% | U251 CNS 103% | PC-3 prostate 101% | SK-MEL-5 melanoma 109% | UACC-62 melanoma 103% | LOX IMVI melanoma 111% | SK-MEL-28 melanoma 109%

NCCSC(C[N+](=O)[O-])c1ccccc1Cl (stereo not given)
inactive: HCT-15 colon 22.4% | HT29 colon 36% | SNB-75 CNS 105% | SNB-19 CNS 102% | U251 CNS 77.6% | PC-3 prostate 68.1% | SK-MEL-5 melanoma 85.1% | UACC-62 melanoma 92.6% | LOX IMVI melanoma 31.4%
active: SK-MEL-28 melanoma -20.5%

O=[N+]([O-])c1ccc(/C=N\NC(=S)Nc2ccc(F)cc2)cc1
inactive: HCT-15 colon 106% and 96.6% | HT29 colon 93.9% and 95.1% | SNB-75 CNS 92.5% and 97.9% | SNB-19 CNS 103% and 93.5% | U251 CNS 82.8% and 83.4% | PC-3 prostate 101% and 86% | SK-MEL-5 melanoma 102% and 101% | UACC-62 melanoma 104% and 91% | LOX IMVI melanoma 88.9% | SK-MEL-28 melanoma 103% and 104%

COc1cc(Nc2nc3ccccc3nc2NS(=O)(=O)c2ccc(NC(=O)c3ccc(C)c(OC)c3)cc2)cc(OC)c1
63.8% (inactive) and -17.5% (active): SK-MEL-28 melanoma
56.4% (inactive) and -32.5% (active): UACC-62 melanoma
53.7% (inactive) and 5.41% (active): HT29 colon
32% (inactive) and -34.7% (active): SNB-75 CNS
inactive: HCT-15 colon 60.3% and 13.4% | SNB-19 CNS 68.2% and 39.1% | U251 CNS 55.4% and 21.5% | PC-3 prostate 21.5% and 11.1%
52.7% (inactive) and 2.52% (active): LOX IMVI melanoma
85.3% (inactive) and -25.7% (active): SK-MEL-5 melanoma

CC(=O)Nc1ccc(O)cc1
inactive: HCT-15 colon 103% and 109% and 105% | HT29 colon 99.8% and 96.8% and 108% | SNB-75 CNS 99.8% and 91.8% and 104% | SNB-19 CNS 101% | U251 CNS 102% and 106% and 107% | PC-3 prostate 90.4% and 136% and 97.6% | SK-MEL-5 melanoma 98% and 113% and 112% | UACC-62 melanoma 99.9% and 102% and 106% | LOX IMVI melanoma 103% and 101% and 106% | SK-MEL-28 melanoma 114% and 66.2% and 125%

CCOc1ccc2cc(-c3nn(CC4CCN(C)CC4)c4ncnc(N)c34)ccc2c1
active: UACC-62 melanoma -24.5%
77.7% (inactive) and 6.18% (active): LOX IMVI melanoma
87.2% (inactive) and -65.2% (active): SK-MEL-5 melanoma
69.2% (inactive) and 9.92% (active): HT29 colon
97.1% (inactive) and -58.3% (active): SK-MEL-28 melanoma
inactive: HCT-15 colon 76% and 29.8% | SNB-75 CNS 50% and 33.9% | SNB-19 CNS 92.8% and 68.3% | U251 CNS 83.8% and 43.3% | PC-3 prostate 85.8% and 51.5%

Cc1c(Cl)cccc1NCN1C(=O)c2ccccc2C1=O
inactive: HCT-15 colon 98.4% | HT29 colon 104% | SNB-75 CNS 94.4% | SNB-19 CNS 110% | U251 CNS 95.5% | PC-3 prostate 101% | SK-MEL-5 melanoma 99.5% | UACC-62 melanoma 114% | LOX IMVI melanoma 97% | SK-MEL-28 melanoma 112%

O=C(N/N=C/c1ccccc1)N/N=C/c1ccccc1
inactive: HCT-15 colon 104% and 103% | HT29 colon 109% and 105% | SNB-75 CNS 103% and 88% | SNB-19 CNS 105% and 106% | U251 CNS 114% and 97.8% | PC-3 prostate 97.7% | SK-MEL-5 melanoma 106% and 94.5% | UACC-62 melanoma 101% | LOX IMVI melanoma 117% and 103% | SK-MEL-28 melanoma 121% and 113%

Cc1ccc(S(=O)(=O)Nc2nc3ccccc3nc2Nc2ccc3nsnc3c2)cc1
inactive: HCT-15 colon 32% and 58.6% | HT29 colon 47.5% and 63.2% | SNB-75 CNS 63.3% and 65.9% | SNB-19 CNS 47.7% and 47.6% | U251 CNS 26.1% and 40.1% | PC-3 prostate 42.8% and 27.3% | SK-MEL-5 melanoma 18.7% and 13.7% | UACC-62 melanoma 19% and 12.8% | LOX IMVI melanoma 65.8% and 47% | SK-MEL-28 melanoma 49.8% and 51.6%

CN(C)c1ccc(C(=C2C=CC(=[N+](C)C)C=C2)c2ccccc2Cl)cc1
active: HCT-15 colon 6.9% and -30.6% | HT29 colon -38.3% and -24% | SNB-75 CNS -58.6% and -96.1% | SNB-19 CNS -96.9% and -95.6% | U251 CNS -58.3% and -97.7% | PC-3 prostate -19.5% | SK-MEL-5 melanoma -100% and -96.9% | UACC-62 melanoma -70.6% and -73.3% | LOX IMVI melanoma -57.2% and -97.2% | SK-MEL-28 melanoma -93.7% and -96.8%

O=C1CCN(Cc2ccccc2)C(=S)N1
inactive: HCT-15 colon 99.2% and 98.3% | HT29 colon 121% and 98% | SNB-75 CNS 125% and 83.2% | SNB-19 CNS 105% and 101% | U251 CNS 102% and 98.7% | PC-3 prostate 92.3% | SK-MEL-5 melanoma 105% and 108% | UACC-62 melanoma 102% and 98.9% | LOX IMVI melanoma 105% and 99.7% | SK-MEL-28 melanoma 126% and 107%
